# Assay results from PubChem BioAssay.
# Inconclusive results are not listed. Calls of active or inactive are those of the source.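 The calls were made as follows, unless noted: active = normalized viability below 100% at a tested concentration; inactive = the rest.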
# Assays:
# [1] = viability loss in pontine glioma line – cell-based, SU-DIPG-XVII, MIPE5.0, CellTiter-Glo, qHTS, dose response (AID 1347060; cut-off not given, nearly all actives have AC50 up to about 26 µM;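 as to AC50: cells exposed to compound for 48 hours before viability readout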); settings: CellTiter-Glo ATP luminescence
# [2] = viability loss in pontine glioma line – cell-based, SU-DIPG-XIII, MIPE4.0, CellTiter-Glo, qHTS, dose response (AID 1347061; cut-off not given, nearly all actives have AC50 up to about 37 µM;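 also: cells exposed to compound for 48 hours before readout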); settings: CellTiter-Glo ATP luminescence
# [3] = viability loss in pontine glioma line – cell-based, JHH-DIPG-1, MIPE4.0, CellTiter-Glo, qHTS, dose response (AID 1347062; cut-off not given, nearly all actives have AC50 up to about 27 µM;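 as to AC50: cells exposed to compound for two days before readout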); settings: JHH-DIPG-1 viability, CellTiter-Glo ATP luminescence
# [4] = viability loss in pontine glioma line – cell-based, SU-DIPG-IV, MIPE4.0, CellTiter-Glo, qHTS, dose response (AID 1347063; cut-off not given, nearly all actives have AC50 up to about 30 µM;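 also: compound exposure lasted 48 hours before the viability readout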); settings: CellTiter-Glo ATP luminescence
# [5] = viability loss with induced miR-34 in A549 – imaging, A549 dox-inducible miR-34, nuclei and caspase counts, primary screen (AID 1347080;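 active = compounds whose cell count with miR-34 switched on is under 0.7 times the count with it off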); settings: A549 miR-34 inducible, Hoechst nuclei count, 48 h
# [6] = compounds altering HSF1 focus formation in cells – imaging, Selleck Cancer Library (AID 1347162; in the data active = plate-normalised HSF1 focus index below about 0.46); settings: human cells, HSF1 nuclear foci imaging, at 10 µM; SSMD: measured here: HSF1 foci SSMD mean; cell count: measured here: cell number; plate-normalised HSF1 focus index: stronger effect = lower value
# [7] = viability loss in pontine glioma line – cell-based, SU-DIPG-XIII, MIPE5.0, CellTiter-Glo, qHTS, dose response (AID 1347064; cut-off not given, nearly all actives have AC50 up to about 23 µM;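 as to AC50: cells exposed to compound for 48 hours before the viability read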); settings: CellTiter-Glo ATP luminescence
# [8] = viability loss in pontine glioma line – cell-based, SU-DIPG-XXV, MIPE5.0, CellTiter-Glo, qHTS, dose response (AID 1347065; cut-off not given, nearly all actives have AC50 up to about 26 µM;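 also: cells exposed to compound for 48 hours before ATP readout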); settings: CellTiter-Glo ATP luminescence
# [9] = growth inhibition of DIPG cells – cell-based, MIPE4.0 library, CellTiter-Glo luminescence, qHTS (AID 1347066; cut-off not given, nearly all actives have AC50 up to about 30 µM;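 also: cells exposed to compound for 48 hours before readout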); settings: SU-DIPG-VI viability, CellTiter-Glo ATP luminescence
# [10] = JHH-DIPG-1 glioma cell viability, MIPE5.0 library, CellTiter-Glo luminescence, qHTS (AID 1347067; cut-off not given, nearly all actives have AC50 up to about 26 µM;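 also: cells exposed to compound for 48 hours before readout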); settings: JHH-DIPG-1 glioma viability, CellTiter-Glo ATP luminescence
# [11] = growth inhibition of DIPG cells – cell-based, MIPE5.0 library, qHTS (AID 1347068; cut-off not given, nearly all actives have IC50 up to about 30 µM;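 as to IC50: cells exposed to compound for 48 hours before viability readout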); settings: SU-DIPG-XXV viability
# [12] = MELAS cybrid and Rieske KO viability enhancers – cell-based, MELAS cybrids, Rieske KO mouse fibroblasts, CellTiter-Glo, primary screen (AID 1508586;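 active = mean z-score across replicates of 1.96 or higher in either the MELAS or the Rieske mutant cell line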;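 also: z relative to plate mean and SD of compound and empty wells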); settings: low glucose
# [13] = drug combination growth inhibition, ovarian cancer – cell-based, oncology-focused library, rucaparib conditional, profiling panel (AID 1508598); settings: patient-derived ovarian cancer cells, CellTiter-Glo viability, 144 h, stronger effect = lower value
# [14] = stronger effect = lower value, cell number ratio, induced over uninduced
# [15] = measured here: relative caspase fold change +Dox/-Dox
# [16] = measured here: total cells with miR-34 induction, stronger effect = lower value
# [17] = measured here: total cells without miR-34 induction
# [18] = MELAS cybrid survival, CellTiter-Glo 48 h, stronger effect = higher value
# [19] = Rieske KO mouse fibroblast survival, CellTiter-Glo 72 h
# [20] = at 0.000305 µM, OCI-C5x cells, with rucaparib 10 µM, 100% = cells with rucaparib alone
# [21] = at 0.000305 µM, OCI-C5x cells, without rucaparib
# [22] = at 0.000305 µM, OCI-P5x cells, with rucaparib 20 µM, 100% = cells with rucaparib alone
# [23] = at 0.000305 µM, OCI-P5x cells, without rucaparib
# [24] = at 0.00122 µM, OCI-C5x cells, with rucaparib 10 µM, 100% = cells with rucaparib alone
# [25] = at 0.00122 µM, OCI-C5x cells, without rucaparib
# [26] = at 0.00122 µM, OCI-P5x cells, with rucaparib 20 µM, 100% = cells with rucaparib alone
# [27] = at 0.00122 µM, OCI-P5x cells, without rucaparib
# [28] = at 0.00488 µM, OCI-C5x cells, with rucaparib 10 µM, 100% = cells with rucaparib alone
# [29] = at 0.00488 µM, OCI-C5x cells, without rucaparib
# [30] = at 0.00488 µM, OCI-P5x cells, with rucaparib 20 µM, 100% = cells with rucaparib alone
# [31] = at 0.00488 µM, OCI-P5x cells, without rucaparib
# [32] = at 0.0195 µM, OCI-C5x cells, with rucaparib 10 µM, 100% = cells with rucaparib alone
# [33] = at 0.0195 µM, OCI-C5x cells, without rucaparib
# [34] = at 0.0195 µM, OCI-P5x cells, with rucaparib 20 µM, 100% = cells with rucaparib alone
# [35] = at 0.0195 µM, OCI-P5x cells, without rucaparib
# [36] = at 0.0781 µM, OCI-C5x cells, with rucaparib 10 µM, 100% = cells with rucaparib alone
# [37] = at 0.0781 µM, OCI-C5x cells, without rucaparib
# [38] = at 0.0781 µM, OCI-P5x cells, with rucaparib 20 µM, 100% = cells with rucaparib alone
# [39] = at 0.0781 µM, OCI-P5x cells, without rucaparib
# [40] = at 0.313 µM, OCI-C5x cells, with rucaparib 10 µM, 100% = cells with rucaparib alone
# [41] = at 0.313 µM, OCI-C5x cells, without rucaparib
# [42] = at 0.313 µM, OCI-P5x cells, with rucaparib 20 µM, 100% = cells with rucaparib alone
# [43] = at 0.313 µM, OCI-P5x cells, without rucaparib
# [44] = at 1.25 µM, OCI-C5x cells, with rucaparib 10 µM, 100% = cells with rucaparib alone
# [45] = at 1.25 µM, OCI-C5x cells, without rucaparib
# [46] = at 1.25 µM, OCI-P5x cells, with rucaparib 20 µM, 100% = cells with rucaparib alone
# [47] = at 1.25 µM, OCI-P5x cells, without rucaparib
# [48] = at 5 µM, OCI-C5x cells, with rucaparib 10 µM, 100% = cells with rucaparib alone
# [49] = at 5 µM, OCI-C5x cells, without rucaparib
# [50] = at 5 µM, OCI-P5x cells, with rucaparib 20 µM, 100% = cells with rucaparib alone
# [51] = at 5 µM, OCI-P5x cells, without rucaparib
compound,measurement,setting,value
CC[C@H](CO)Nc1nc(NCc2ccccc2)c2ncn(C(C)C)c2n1,AC50,[1],20.9 µM (active)
same,AC50,[2],16.6 µM (active)
same,AC50,[3],26.4 µM (active)
same,AC50,[4],20.9 µM (active)
same,fold change,[5]; [14],0.923 (inactive)
same,fold change,[5]; [15],1.07
same,cell count,[5]; [16],983
same,cell count,[5]; [17],1060
same,SSMD,[6],1.82
same,cell count,[6],7490
same,plate-normalised HSF1 focus index,[6],1.11 (inactive)
Cn1cc(-c2ccc3ncc(Cc4ccc5ncccc5c4)n3n2)cn1,outcome,[1],inactive
same,outcome,[2],inactive
same,outcome,[3],inactive
same,outcome,[7],inactive
same,outcome,[8],inactive
same,outcome,[9],inactive
same,outcome,[10],inactive
same,outcome,[11],inactive
same,fold change,[5]; [14],0.865 (inactive)
same,fold change,[5]; [15],0.902
same,cell count,[5]; [16],8680
same,cell count,[5]; [17],10000
same,z-score,[12]; [18],-0.376 (inactive)
same,z-score,[12]; [19],0.544
Cn1cnc2c(F)c(Nc3ccc(Br)cc3Cl)c(C(=O)NOCCO)cc21,AC50,[1],4.17 µM (active)
same,AC50,[2],10.5 µM (active)
same,AC50,[3],9.35 µM (active)
same,AC50,[7],5.9 µM (active)
same,AC50,[8],4.68 µM (active)
same,outcome,[9],inactive
same,AC50,[10],0.833 µM (active)
same,fold change,[5]; [14],1.01 (inactive)
same,fold change,[5]; [15],0.759
same,cell count,[5]; [16],3770
same,cell count,[5]; [17],3730
same,SSMD,[6],2.54
same,cell count,[6],7320
same,plate-normalised HSF1 focus index,[6],1.09 (inactive)
same,z-score,[12]; [18],-0.103 (inactive)
same,z-score,[12]; [19],-0.489
same,viability,[13]; [20],105% (inactive)
same,viability,[13]; [21],106% (inactive)
same,viability,[13]; [22],80.8% (active)
same,viability,[13]; [23],84.9% (active)
same,viability,[13]; [24],104% (inactive)
same,viability,[13]; [25],92.6% (active)
same,viability,[13]; [26],81.4% (active)
same,viability,[13]; [27],82.8% (active)
same,viability,[13]; [28],101% (inactive)
same,viability,[13]; [29],93.7% (active)
same,viability,[13]; [30],70.3% (active)
same,viability,[13]; [31],75.1% (active)
same,viability,[13]; [32],110% (inactive)
same,viability,[13]; [33],92.3% (active)
same,viability,[13]; [34],56.4% (active)
same,viability,[13]; [35],70.1% (active)
same,viability,[13]; [36],102% (inactive)
same,viability,[13]; [37],83.8% (active)
same,viability,[13]; [38],53.5% (active)
same,viability,[13]; [39],65.2% (active)
same,viability,[13]; [40],104% (inactive)
same,viability,[13]; [41],80.4% (active)
same,viability,[13]; [42],43.6% (active)
same,viability,[13]; [43],59.6% (active)
same,viability,[13]; [44],84% (active)
same,viability,[13]; [45],82.2% (active)
same,viability,[13]; [46],38.2% (active)
same,viability,[13]; [47],61.5% (active)
same,viability,[13]; [48],49.5% (active)
same,viability,[13]; [49],51.1% (active)
same,viability,[13]; [50],25.6% (active)
same,viability,[13]; [51],32.7% (active)
COc1cc2c(Oc3ccc4[nH]c(C)cc4c3F)ncnc2cc1OCCCN1CCCC1,AC50,[1],1.86 µM (active)
same,AC50,[2],6.62 µM (active)
same,AC50,[3],20.9 µM (active)
same,AC50,[7],2.35 µM (active)
same,AC50,[8],2.09 µM (active)
same,AC50,[9],23.5 µM (active)
same,AC50,[10],11.8 µM (active)
same,IC50,[11],16.6 µM (active)
same,fold change,[5]; [14],0.973 (inactive)
same,fold change,[5]; [15],1.09
same,cell count,[5]; [16],3660
same,cell count,[5]; [17],3760
same,z-score,[12]; [18],-0.469 (inactive)
same,z-score,[12]; [19],-0.313
same,viability,[13]; [20],123% (inactive)
same,viability,[13]; [21],103% (inactive)
same,viability,[13]; [22],96.3% (active)
same,viability,[13]; [23],88.7% (active)
same,viability,[13]; [24],114% (inactive)
same,viability,[13]; [25],112% (inactive)
same,viability,[13]; [26],105% (inactive)
same,viability,[13]; [27],94% (active)
same,viability,[13]; [28],107% (inactive)
same,viability,[13]; [29],99.8% (active)
same,viability,[13]; [30],97.5% (active)
same,viability,[13]; [31],91.6% (active)
same,viability,[13]; [32],123% (inactive)
same,viability,[13]; [33],96.3% (active)
same,viability,[13]; [34],97.8% (active)
same,viability,[13]; [35],93.1% (active)
same,viability,[13]; [36],126% (inactive)
same,viability,[13]; [37],101% (inactive)
same,viability,[13]; [38],81.8% (active)
same,viability,[13]; [39],92% (active)
same,viability,[13]; [40],116% (inactive)
same,viability,[13]; [41],98.1% (active)
same,viability,[13]; [42],91.9% (active)
same,viability,[13]; [43],94.6% (active)
same,viability,[13]; [44],123% (inactive)
same,viability,[13]; [45],107% (inactive)
same,viability,[13]; [46],110% (inactive)
same,viability,[13]; [47],86.9% (active)
same,viability,[13]; [48],131% (inactive)
same,viability,[13]; [49],115% (inactive)
same,viability,[13]; [50],76.9% (active)
same,viability,[13]; [51],82.8% (active)
C[C@]12CC[C@H](O)CC1=CC[C@@H]1[C@@H]2CC[C@]2(C)C(c3cccnc3)=CC[C@@H]12,outcome,[1],inactive
same,outcome,[2],inactive
same,outcome,[3],inactive
same,outcome,[7],inactive
same,outcome,[8],inactive
same,outcome,[9],inactive
same,outcome,[10],inactive
same,SSMD,[6],1.68
same,cell count,[6],7310
same,plate-normalised HSF1 focus index,[6],1.06 (inactive)
Cn1c(CNc2ccc(C(=N)N)cc2)nc2cc(C(=O)N(CCC(=O)O)c3ccccn3)ccc21,outcome,[1],inactive
same,outcome,[2],inactive
same,outcome,[3],inactive
same,outcome,[7],inactive
same,outcome,[8],inactive
same,outcome,[9],inactive
same,outcome,[11],inactive
